# Screening data deposited in PubChem by National Center for Advancing Translational Sciences (NCATS).
# The list is not random: actives were taken first. Their share in the collection is about 21%.
# IL-1B inflam inh = inhibitors of inflammasome signaling (IL-1 beta secretion). THP-1 LPS/ATP IL-1B secretion, AlphaLISA, 16 h; stronger effect = lower value. activity change, % at 57.5 µM. 360,000 tested, 4.7% active; in the data active = activity change below about -50%; inconclusive = mostly about -30% to -49%
#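 Secreted IL-1B measured by AlphaLISA bead assay after 16 h compound exposure of THP-1 cells; compounds (final up to 57.5 uM) added 1 h before LPS (250 ng/mL) and ATP (1.25 mM) stimulation; lower signal means less secretion.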
# TDP1 cell CPT = DT40-hTDP1 cell growth loss with CPT | chicken DT40 Tdp1-/-;hTDP1 cells + 20 nM CPT, ATP luminescence, 48 h | Potency, µM (highest dose often 46.2 µM), actives largely listed as inhibitors | 420,000 tested, 12% active; note: nearly all actives have a fitted effect of over 55% in size
#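 Chicken DT40 Tdp1-/- cells complemented with human TDP1, 400 cells/well, exposed to compounds plus 20 nM camptothecin for at least 48 h at 37 C; viability read as ATP content by CellTiter-Glo luminescence.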
# D3 ag = agonists of human D3 dopamine receptor; AID 652048; D3R DiscoveRx beta-arrestin cells, luminescence, 90 min; P35462; max activation, %; 410,000 tested, 0.58% active; in the data active = max activation above about 30%
# Target sequence (P35462 whole entry, looked up): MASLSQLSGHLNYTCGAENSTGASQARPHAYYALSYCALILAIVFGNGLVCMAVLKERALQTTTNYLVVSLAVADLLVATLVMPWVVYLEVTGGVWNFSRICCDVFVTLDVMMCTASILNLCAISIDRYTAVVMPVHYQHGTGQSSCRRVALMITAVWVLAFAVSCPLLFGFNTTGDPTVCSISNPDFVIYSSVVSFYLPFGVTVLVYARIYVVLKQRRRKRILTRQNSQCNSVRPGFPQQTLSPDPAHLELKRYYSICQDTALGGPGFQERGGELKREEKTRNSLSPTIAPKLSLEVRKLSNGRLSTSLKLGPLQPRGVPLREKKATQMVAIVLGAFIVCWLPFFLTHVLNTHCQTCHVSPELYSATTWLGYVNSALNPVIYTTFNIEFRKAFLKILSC
#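 Agonist mode: compounds and dopamine controls were applied to plated cells for 90 min at 37 degrees C after an overnight attachment at 1500 cells/well. Luminescent read-out followed 30 - 60 minutes at room temperature with DiscoveRx detection reagent.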
# D3 antag = antagonists of human D3 dopamine receptor; max response, negative = inhibition, %; AID 652054; P35462; 360,000 tested, 2.5% active; D3R cells, DiscoveRx beta-arrestin luminescence, antagonist mode; stronger effect = lower value; in the data active = max response below about -50%; inconclusive = no clear call, values can overlap the other calls
#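 Cells expressing the human receptor were seeded at 1500 cells/well, incubated overnight at 37 degrees C in 5% CO2, then exposed to library compounds with dopamine controls for 90 minutes at 37 degrees C before luminescent detection.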
# ClpP mod = qHTS Assay for Activators of ClpP. ATP-dependent Clp protease proteolytic subunit (Bacillus subtilis (strain 168)), P80244. purified B. subtilis ClpP, FRET peptide cleavage, 20 min. 340,000 tested, 1.9% active. AID 651965, 2013. Potency, µM (series often up to 57.5 µM); active = well fitted falling curve with a large enough effect; inconclusive = small, poorly fitted or top-dose-only effect; inactive = no such curve, though single readings can be large or run the other way; note: the source files actives as falling curves though it sought activators and does not explain the sign; nearly all actives have a fitted effect of over 65% in size
# Target sequence (P80244 whole entry, looked up): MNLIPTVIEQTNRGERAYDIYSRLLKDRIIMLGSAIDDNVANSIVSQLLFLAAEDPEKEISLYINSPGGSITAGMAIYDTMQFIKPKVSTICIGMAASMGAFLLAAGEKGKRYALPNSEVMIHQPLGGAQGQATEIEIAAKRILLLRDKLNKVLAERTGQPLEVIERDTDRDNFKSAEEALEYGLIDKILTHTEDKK
#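 FRET quenching reversal measured ClpP activation: 10 microg/mL B. subtilis ClpP at pH 8 with the FRET-FV decapeptide, read at 430 nm after 320 nm excitation. The 20-min minus 0-min signal was scaled between DMSO/no-enzyme wells and ADEP (5.8 microM final).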
# TDP1 cell noCPT = qHTS for Inhibitors of human tyrosyl-DNA phosphodiesterase 1 (TDP1): qHTS in cells in absence of CPT; DT40 Tdp1-/- hTDP1 cells, no CPT, ATP luminescence, 48 h; Potency, µM (doses to about 46.2 µM), actives largely listed as inhibitors; 420,000 tested, 15% active; note: nearly all actives have a fitted effect of over 55% in size
#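 Growth kinetics read by CellTiter-Glo luminescence after ≥48 hr at 37 °C. Cells: DT40 Tdp1-/- stably carrying human TDP1, 400 per well, compound exposure in the absence of CPT (DMSO vehicle).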
# Hits are given with their value; i = inactive; ? = inconclusive; nt = no result shown; [ ] = dose if it differs, or a comment. Unless noted, calls come from the whole dose curve; as a rule, active = well fitted inhibition curve with a large enough effect; inconclusive = small, poorly fitted or top-dose-only effect; inactive = flat fitted curve, though single readings scatter.
SMILES,IL-1B inflam inh,TDP1 cell CPT,D3 ag,D3 antag,ClpP mod,TDP1 cell noCPT
CCc1ccc(CNC(=O)c2ccc(NC(=O)N3CCCCc4ccccc43)cc2)cc1,nt,20.6µM,i,nt,i,?
COc1ccc(NC(=O)Nc2ccc(OC)cc2)cc1,i,i,i,i,i,i
COC(=O)Cc1[nH]nc2c1C(c1cc(OC)c(OC)c(OC)c1)C(C#N)=C(N)O2 (centres undefined),i,i,i,i,i,i
COc1cc(C2C3=C(COC3=O)Oc3cc4c(cc32)OCO4)ccc1OC(C)=O (centres undefined),i,1.6µM,i,i,i,1.8µM
Cc1ccc(NC(=O)[C@H](C)NC(=O)C2CCN(C(=O)[C@@H](NC(=O)OC(C)(C)C)C(C)C)CC2)cc1,i,i,i,i,i,i
CC(C)N1CCC(=NNc2ccc(S(=O)(=O)N3CCOCC3)cc2[N+](=O)[O-])CC1,i,i,i,i,i,?
CC(C)C(NC(=O)c1ccccc1)C(=O)OCc1cc([N+](=O)[O-])cc2c1OCOC2 (centres undefined),i,15µM,i,i,i,12µM
Cc1cc(-c2nnc(CCC(=O)NCc3cc(F)cc(C(F)(F)F)c3)o2)no1,i,i,i,i,28µM,i
CCN(CC)CCOC(=O)c1ccc(N/C=C(/C#N)c2nc(-c3ccc(OC)c(OC)c3)cs2)cc1,i,i,i,i,nt,4.6µM
COc1ccc(/C=C2\CCC(C3CCCC3)C2=O)c(OC)c1OC (centres undefined),i,?,i,?,i,18µM
COc1ccccc1N(C(=O)c1ccco1)C(C(=O)NC1CCCC1)c1ccncc1 (centres undefined),i,i,i,i,i,i
COc1ccc(NC(=O)Nc2c(O)ccc3ccccc23)cc1,i,?,i,i,?,?
Cc1ccc2cc(C(c3nnnn3C3CCCC3)N3CCOCC3)c(=O)[nH]c2c1C (centres undefined),i,i,i,i,?,i
CCOc1ccc(NC(=O)CN(C)C(=O)c2c(-c3ccccc3)noc2C)cc1OCC,i,i,i,i,i,?
CC(=O)/C(N=Nc1c(C)n(C)n(-c2ccccc2)c1=O)=C(\C)O,i,i,i,i,nt,i
Cc1oc2cc3oc(=O)c(CCC(=O)NCCN4CCOCC4)c(C)c3cc2c1C,?,20.6µM,40.6,i,i,?
COC(=O)CN1C(=O)S/C(=C/c2ccc(N3CCCCC3)o2)C1=O,i,?,i,?,i,?
Cc1ccc(S(=O)(=O)NC(=O)COc2cc(C)ccc2C(C)C)cc1,i,?,i,-55,i,i
Cc1cccc(N2CCN(S(=O)(=O)c3c(C)[nH]c(C)c3C(=O)N3CCCC3)CC2)c1C,i,?,i,i,i,?
N#Cc1c(NC(=O)c2ccc(Cn3cc(Br)cn3)o2)sc2c1CCCCC2,i,?,i,i,i,i
COCCn1c(SCC(=O)N2CCN(c3ccccc3)CC2)nc2c(c1=O)SC(C)C2 (centres undefined),i,20.6µM,i,i,i,18.4µM
CCOc1cc(C=O)ccc1OS(=O)(=O)c1ccc(NC(C)=O)cc1,i,?,i,i,i,18µM
CC(=O)N(C)c1ccc(N=Nc2ccc3ncccc3c2)cc1,?,?,i,i,nt,15µM
Cc1c(Cl)cccc1NC(=O)CSCC(N)=O,i,i,i,i,i,i
C=CCC[C@H](Cc1ccc(F)cc1)C(=O)OC[C@H]1CCCN1C(=O)[C@@H](CC=C)CC(=O)NCCO,i,?,i,i,i,?
SMILES,IL-1B inflam inh,TDP1 cell CPT,D3 ag,D3 antag,ClpP mod,TDP1 cell noCPT
O=C(COc1coc(CN2CCc3ccccc32)cc1=O)NCCc1ccccc1,i,?,i,i,i,18µM
Cc1cc(C)n(-c2ccc(NC(=O)C3CCN(Cc4ccc(C)o4)CC3)cc2)n1,i,i,i,i,i,?
O=C(NC1CCCCC1)c1n[nH]c2c1CCCCC2,i,?,i,i,i,?
CC(=O)c1c(O)c(C)c(O)c2c1OC1=CC(=O)/C(=C(/C)N)C(=O)C12C (centres undefined),i,15µM,i,i,i,8.2µM
CC(C)CC(=O)N1CCN(Cc2ccccc2[N+](=O)[O-])CC1,i,i,i,i,nt,i
CC(C)Oc1cccc(C(=O)Nc2ccccc2N2CCOCC2)c1,i,i,i,i,i,?
CSc1ccccc1C(=O)N1CCc2ccc(NC(=O)c3ccccn3)cc2C1,i,13µM,i,i,i,11.6µM
COc1cc(NC(=O)c2ccc(NC(=O)N3CCSc4ncccc43)cc2)cc(OC)c1,nt,15µM,i,nt,32µM,13µM
CC1(C(=O)Nc2cccc(NS(C)(=O)=O)c2)CCN1Cc1ccccc1OC(F)F (centres undefined),i,23.1µM,i,i,i,16.4µM
CCc1nn2c(=O)cc(COC(=O)c3ccccc3NC(=O)C3CCCCC3)nc2s1,nt,i,i,nt,i,i
COc1ccc(CCNC(=O)COc2ccc3c(C)cc(=O)oc3c2)cc1OC,i,?,i,i,i,13µM
CCCc1nc2ccccc2c(=O)n1-c1c(C)n(C)n(-c2ccccc2)c1=O,i,25.9µM,i,i,i,18.4µM
CCOC(=O)[C@]12Cc3c(cc(OC)c(OC)c3OC)[C@H]1N(Cc1ccccc1)C(=O)c1cc(F)c(F)cc12,-68,?,i,i,i,26µM
CCCOc1ccc(Oc2ccc(S(=O)(=O)N3CCN(C)CC3)cn2)cc1,i,i,i,i,i,?
O=C(CN1CCN(c2ccccn2)CC1)Nc1ccccc1Br,i,?,i,i,i,?
CCNc1nc(NC(C)(C)C)nc(N2CCCC2)n1,i,18µM,i,i,i,?
Cc1ccccc1NC(=S)NCc1ccc(F)cc1,i,i,i,i,nt,?
O=C1CCCC2=C1C(c1ccc(O)c(O)c1)Nc1ccc3ccccc3c12 (centres undefined),i,?,i,i,nt,10µM
COc1ccc(NC(=O)C2Cc3cc(S(=O)(=O)N4CCCCC4)ccc3N2C(C)=O)cc1Cl (centres undefined),i,?,i,i,i,?
Cc1ncc2c(c1CNC(=O)CN1CCCC1)CCN(C(=O)c1ccc(F)cc1F)C2,nt,i[9.04 µM],nt,nt,nt,i
C/C(=N\NC(=O)c1ccccc1F)c1cccc(NC(=O)c2ccc(C)cc2)c1,i,?,i,i,i,16µM
Cc1ccc(CCNC(=O)c2ccc3c(c2)c(C)c(C)n3Cc2ccccc2)cc1,nt,16µM,i,nt,22µM,?
COC(=O)C1=NN[C@H](C(=O)OC)[C@H]1c1ccccc1,i,i,i,i,i,i
CC(C)C(=O)N1CCN(c2nc(-c3ccccc3)c3c(c2C#N)CCCC3)CC1,-57,?,i,i,28µM,?
Cc1sc(NC(=O)c2ccc(F)cc2)c(CN2CCCCCC2)c1C,i,13µM,i,i,i,13µM
CCN(CC)CCCNC(=O)c1nn(-c2ccc(OC)c(Cl)c2)c(=O)c2c1c1ccccc1n2C,nt,?,i,nt,i,16µM
